Read-out in assay [1]: C-C motif chemokine 2 (Homo sapiens) (UniProt P13500)
The assay is described as follows: BSK_KF3CT_MCP1: BioMAP Diversity Plus: KF3CT Assay for Monocyte Chemoattractant Protein 1 (MCP1/CCL2) Biomarker Activity (AID 2283073). The conditions noted are these: primary human keratinocytes with fibroblasts; actives raise or lower the signal. Put shortly: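 KF3CT skin co-culture (keratinocytes/foreskin fibroblasts), 24 h post-dose; MCP-1 by ELISA; gain/loss of signal fit bidirectionally vs DMSO baseline.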

Read-out in assay [2]: urokinase plasminogen activator (uPA), PLAU (gene 5328)
Briefly: BSK_KF3CT_uPA: BioMAP Diversity Plus: KF3CT Assay for urokinase plasminogen activator (uPA) Biomarker Activity (AID 2283075). Particulars: primary human keratinocytes with fibroblasts; actives raise or lower the signal. Put shortly:
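Primary human keratinocyte/foreskin fibroblast co-culture exposed to chemical; uPA measured by ELISA at 24 h. Bidirectional fit versus DMSO, with parallel SRB total-protein staining for cytotoxicity.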

Read-out in assay [3]: CD40, CD40 (gene 958)
Briefly: BSK_LPS_CD40: BioMAP Diversity Plus: LPS Assay for CD40 Biomarker Activity (AID 2283076). The conditions noted are these: primary human HUVEC with PBMC; actives raise or lower the signal. Put shortly:
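ELISA readout of CD40 in HUVEC/PBMC co-culture (BSK_LPS system), 24 h post-dosing; bidirectional curve fit, DMSO baseline; parallel SRB total-protein staining for cytotoxicity.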

Read-out in assay [4]: E-selectin (Homo sapiens) (UniProt P16581)
Briefly: BSK_LPS_Eselectin: BioMAP Diversity Plus: LPS Assay for Eselectin Biomarker Activity (AID 2283077). Particulars: primary human HUVEC with PBMC; actives raise or lower the signal. Put shortly:
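ELISA readout of E-selectin, 24 h post-dose, HUVEC + PBMC co-culture (LPS system). Gain or loss of signal vs DMSO baseline, bidirectional fit.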

Read-out in assay [5]: Interleukin-8 (IL8), CXCL8 (gene 3576)
Briefly: BSK_LPS_IL8: BioMAP Diversity Plus: LPS Assay for Interleukin-8 (IL8) Biomarker Activity (AID 2283078). Particulars: primary human HUVEC with PBMC; actives raise or lower the signal. Put shortly: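 HUVEC + PBMC co-culture, LPS-activated; test chemicals dosed, IL-8 read by ELISA at 24 h. Bidirectional curve fit vs DMSO baseline (gain or loss of signal).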

Assay [6] in a line: BSK_LPS_SRB: Viability Assessment in the BioMAP Diversity Plus: LPS Assay (AID 2283079).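 Note: total protein by sulforhodamine B absorbance as a cytotoxicity measure; measured one day after compound addition; fitted in both directions against DMSO so loss or gain of signal counts.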 The conditions noted are these: primary human HUVEC with PBMC. A digest of the protocol:
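HUVEC + PBMC co-culture, LPS-stimulated; compound 24 h. 10% TCA fix, 0.1% SRB stain, A560. Bidirectional fit vs DMSO.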

Read-out in assay [7]: Interleukin-1 alpha (IL1a), IL1A (gene 3552)
Briefly: BSK_LPS_IL1a: BioMAP Diversity Plus: LPS Assay for Interleukin-1 alpha (IL1a) Biomarker Activity (AID 2283080). The conditions noted are these: primary human HUVEC with PBMC; actives raise or lower the signal. A digest of the protocol: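 HUVEC/PBMC co-culture, LPS system; 24 h after dosing; IL-1a by ELISA; gain or loss of signal fitted bidirectionally vs DMSO baseline.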

Read-out in assay [8]: Monocyte Chemoattractant Protein-1 (MCP1), CCL2 (gene 6347)
Briefly: BSK_LPS_MCP1: BioMAP Diversity Plus: LPS Assay for Monocyte Chemoattractant Protein-1 (MCP1) Biomarker Activity (AID 2283081).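 For AC50: secreted MCP-1 protein quantified by ELISA in culture supernatant.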 Particulars: primary human HUVEC with PBMC; actives raise or lower the signal. A digest of the protocol: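 ELISA read-out of MCP-1 after 24 h chemical dosing of a human umbilical vein endothelial cell/peripheral blood mononuclear cell co-culture stimulated with LPS. Gain or loss of signal fitted relative to DMSO controls.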

Assay [9] is described as follows: BSK_LPS_PGE2: BioMAP Diversity Plus: LPS Assay for Prostaglandin E2 (PGE2) Biomarker Activity (AID 2283082). The conditions noted are these: primary human HUVEC with PBMC; actives raise or lower the signal. Put shortly:
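Endpoint derived from bidirectional curve fitting versus DMSO of ELISA-measured PGE2 in LPS-stimulated human primary vascular co-culture (HUVEC with PBMC) harvested at 24 h.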

Read-out in assay [10]: Macrophage colony-stimulating factor (MCSF), CSF1 (gene 1435)
Briefly: BSK_LPS_MCSF: BioMAP Diversity Plus: LPS Assay for Macrophage colony-stimulating factor (MCSF) Biomarker Activity (AID 2283083). Particulars: primary human HUVEC with PBMC; actives raise or lower the signal. Put shortly:
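HUVEC + PBMC co-culture (human primary), 24 h post-dose; M-CSF by ELISA; gain/loss of signal fitted bidirectionally vs DMSO baseline.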

Read-out in assay [11]: Tissue Factor, F3 (gene 2152)
The assay is described as follows: BSK_LPS_TissueFactor: BioMAP Diversity Plus: LPS Assay for Tissue Factor Biomarker Activity (AID 2283084). Particulars: primary human HUVEC with PBMC; actives raise or lower the signal. A digest of the protocol:
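HUVEC/PBMC co-culture, LPS-activated; CD142 ELISA read 24 h post-dose; bidirectional curve fit vs DMSO negative control.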

Read-out in assay [12]: Tumor necrosis factor (Homo sapiens) (UniProt P01375)
The assay is described as follows: BSK_LPS_TNFa: BioMAP Diversity Plus: LPS Assay for Tumour Necrosis Factor alpha (TNFa) Biomarker Activity (AID 2283085). The conditions noted are these: primary human HUVEC with PBMC; actives raise or lower the signal. Put shortly:
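Primary human vascular co-culture of HUVEC and PBMC; TNFa ELISA 24 h after treatment, analysed as increase or decrease relative to DMSO control.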

Read-out in assay [13]: Vascular cell adhesion molecule 1 (VCAM1), VCAM1 (gene 7412)
Briefly: BSK_LPS_VCAM1: BioMAP Diversity Plus: LPS Assay for Vascular cell adhesion molecule 1 (VCAM1) Biomarker Activity (AID 2283086). Particulars: primary human HUVEC with PBMC; actives raise or lower the signal. A digest of the protocol: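 Primary human vascular co-culture (umbilical vein endothelium plus PBMC) stimulated with LPS received chemical; 24 h later VCAM-1 was read by ELISA. Overt cytotoxicity was assessed by sulforhodamine B staining of parallel cultures at the same time point.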

Read-out in another assay: CD38, CD38 (gene 952)
Briefly: BSK_SAg_CD38: BioMAP Diversity Plus: SAg Assay for CD38 Biomarker Activity (AID 2283087). The conditions noted are these: primary human HUVEC with PBMC; actives raise or lower the signal. A digest of the protocol: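 Fluorescence ELISA of cell-surface CD38 served as the read-out, with either increase or decrease fitted against DMSO controls. Cells were a human umbilical vein endothelium plus PBMC co-culture under SEB/TSST-1 stimulation, measured 24 h after dosing.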

Read-out in assay [14]: CD40, CD40 (gene 958)
The assay is described as follows: BSK_SAg_CD40: BioMAP Diversity Plus: SAg Assay for CD40 Biomarker Activity (AID 2283088). Particulars: primary human HUVEC with PBMC; actives raise or lower the signal. Put shortly:
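HUVEC/PBMC co-culture, 24 h post-dose; CD40 by ELISA, fluorescence intensity; bidirectional fit vs DMSO negative control.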

Read-out in another assay: CD69, CD69 (gene 969)
The assay is described as follows: BSK_SAg_CD69: BioMAP Diversity Plus: SAg Assay for CD69 Biomarker Activity (AID 2283089).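 For AC50: cell surface CD69 protein quantified by ELISA with fluorescence detection.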 The conditions noted are these: primary human HUVEC with PBMC; actives raise or lower the signal. A digest of the protocol: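 Endothelial/PBMC co-culture; chemical added; 24 h incubation; CD69 ELISA with fluorescence detection; bidirectional fit vs DMSO.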

Read-out in assay [15]: Monocyte Chemoattractant Protein-1 (MCP1), CCL2 (gene 6347)
Briefly: BSK_SAg_MCP1: BioMAP Diversity Plus: SAg Assay for Monocyte Chemoattractant Protein-1 (MCP1) Biomarker Activity (AID 2283090). Particulars: primary human HUVEC with PBMC; actives raise or lower the signal. Put shortly:
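MCP-1 levels in the endothelial–PBMC SAg co-culture were quantified by ELISA at 24 h post-dosing; both increases and decreases versus DMSO scored. Cytotoxicity monitored by SRB total protein in parallel cultures.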

Read-out in assay [16]: E-selectin (Homo sapiens) (UniProt P16581)
The assay is described as follows: BSK_SAg_Eselectin: BioMAP Diversity Plus: SAg Assay for Eselectin Biomarker Activity (AID 2283091). The conditions noted are these: primary human HUVEC with PBMC; actives raise or lower the signal. A digest of the protocol:
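E-selectin ELISA readout at 24 h post-dosing in human umbilical vein endothelial cell/PBMC co-culture; gain or loss of signal fitted relative to DMSO baseline.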

Read-out in assay [17]: Monokine induced gamma interferon (MIG), CXCL9 (gene 4283)
The assay is described as follows: BSK_SAg_MIG: BioMAP Diversity Plus: SAg Assay for Monokine induced gamma interferon (MIG) Biomarker Activity (AID 2283092). Particulars: primary human HUVEC with PBMC; actives raise or lower the signal. A digest of the protocol: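 Measures CXCL9 protein by ELISA in a human vascular primary-cell co-culture (umbilical vein endothelium with PBMC) 24 h after chemical addition. Activity is scored up or down from the DMSO control.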

Calls of active or inactive are those of the source. Rule for the calls: active = hit-call score of the fitted dose curve at least 0.9, where 1 is the maximum; inactive = score below 0.9.

E-selectin (Homo sapiens), sequence (P16581 whole entry, looked up): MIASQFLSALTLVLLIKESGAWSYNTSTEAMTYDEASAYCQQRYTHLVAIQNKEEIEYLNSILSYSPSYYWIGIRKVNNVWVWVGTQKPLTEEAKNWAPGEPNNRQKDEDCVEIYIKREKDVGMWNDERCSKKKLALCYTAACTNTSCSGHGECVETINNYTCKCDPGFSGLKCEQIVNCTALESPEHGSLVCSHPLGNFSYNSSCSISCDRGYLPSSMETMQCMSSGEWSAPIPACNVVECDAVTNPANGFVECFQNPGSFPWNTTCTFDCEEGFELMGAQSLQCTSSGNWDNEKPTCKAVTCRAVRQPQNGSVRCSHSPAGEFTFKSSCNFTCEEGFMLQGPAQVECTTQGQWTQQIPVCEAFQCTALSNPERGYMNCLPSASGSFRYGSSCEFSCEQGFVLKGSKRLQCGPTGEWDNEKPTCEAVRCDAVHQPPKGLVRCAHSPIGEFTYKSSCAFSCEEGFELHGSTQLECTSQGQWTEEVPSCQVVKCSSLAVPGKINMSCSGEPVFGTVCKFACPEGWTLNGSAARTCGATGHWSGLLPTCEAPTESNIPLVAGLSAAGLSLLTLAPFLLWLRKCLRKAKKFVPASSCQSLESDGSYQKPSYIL
Tumor necrosis factor (Homo sapiens), sequence (P01375 whole entry, looked up): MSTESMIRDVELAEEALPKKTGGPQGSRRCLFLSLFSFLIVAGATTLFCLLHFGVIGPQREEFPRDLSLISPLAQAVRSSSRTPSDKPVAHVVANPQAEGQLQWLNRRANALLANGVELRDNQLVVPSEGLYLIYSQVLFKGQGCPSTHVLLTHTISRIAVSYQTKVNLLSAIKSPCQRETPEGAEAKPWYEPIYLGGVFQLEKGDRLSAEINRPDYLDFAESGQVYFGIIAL

For orientation: AC50 means the concentration giving half of the maximal activity seen. For `Nc1ccc(N)cc1`, the outcome in [1] was “inactive”; in [2] it was “inactive”; with CD40, CD40 (gene 958) [3], “inactive”; in assay [4], “inactive”; in assay [5] it was “inactive”; in [6] it was “inactive”. Also, the result in assay [7], in assay [8], in [9], in assay [10], in assay [12] and in [13] was inactive. Further, the outcome in the assay with CD38, CD38 (gene 952) was “inactive”; in the assay with CD40, CD40 (gene 958) [14], “inactive”; in the assay with CD69, CD69 (gene 969), “inactive”; in assay [15], “inactive”; in assay [16], “inactive”; in assay [17] it was “inactive”. For the same compound, in assay [11], the AC50 is 5.53 µM (active).
On to `CCCCCCCCCCCCc1cccc(S(=O)(=O)O)c1`, for which the values for the AC50 in assay [1] and in [2] were 28.7 µM (active) and 29.6 µM (active), respectively. The outcome in the assay with CD40, CD40 (gene 958) [3] is “inactive”; in assay [4], “inactive”; in assay [5], “inactive”; in assay [6], “inactive”; in assay [7], “inactive”; in assay [8], “inactive”. Besides, the outcome is “inactive” in [9]; “inactive” in assay [10]; “inactive” in assay [11]; “inactive” in assay [13]; “inactive” with CD38, CD38 (gene 952); “inactive” in the assay with CD40, CD40 (gene 958) [14]. In addition, the outcome with CD69, CD69 (gene 969) is “inactive”; in assay [15], “inactive”; in assay [16] it was “inactive”; in assay [17] it was “inactive”.
In the case of `O=c1oc2ccccc2c(O)c1C(CC(O)c1ccc(-c2ccc(Br)cc2)cc1)c1ccccc1` (stereo not drawn), the half-maximal activity concentration (AC50) in assay [1] is 10 µM (active); in [2], 5.28 µM (active); with CD40, CD40 (gene 958) [3], 13 µM (active); in assay [4] it was 14.3 µM (active); in assay [5], 0.0502 µM (active); in [6] it was 12.4 µM (active). Further, the half-maximal activity concentration (AC50) in [8] was 19.1 µM (active); in [10], 12.8 µM (active); in [11], 19.1 µM (active); in assay [13], 14.1 µM (active); with CD38, CD38 (gene 952) it was 23 µM (active); with CD40, CD40 (gene 958) [14], 14.1 µM (active). The AC50 with CD69, CD69 (gene 969) was 19.1 µM (active); in assay [15] it was 22.6 µM (active); in assay [16] it was 28.6 µM (active); in [17], 33.3 µM (active). Further, the outcome in assay [7] and in assay [9] was inactive.
On to `O=S(=O)(c1ccc(Cl)cc1)c1cc(Cl)c(Cl)cc1Cl`, for which the outcome in [1] was “inactive”; in assay [2] it was “inactive”; with CD40, CD40 (gene 958) [3], “inactive”; in assay [4], “inactive”; in assay [5], “inactive”; in assay [6], “inactive”. Besides, the outcome in [7], in [8], in [9], in assay [10], in assay [11] and in assay [13] was inactive. Also, the outcome in the assay with CD40, CD40 (gene 958) [14] was “inactive”; in the assay with CD69, CD69 (gene 969), “inactive”; in assay [15], “inactive”; in [16], “inactive”; in assay [17], “inactive”. In addition, the AC50 in the assay with CD38, CD38 (gene 952) was 3.97 µM (active).

For the origin of these results see PubChem BioAssay (EPA / NIEHS).
